Source: PubChem BioAssay AID743279 (National Center for Advancing Translational Sciences (NCATS), 2014)
Among all 360,000 compounds or so, about 17,000 (4.7%) were called active. Not shown: some 5% with an inconclusive outcome. Rule as the data show it: active = activity change below about -50%; inconclusive = mostly about -30% to -49%; inactive = weaker than that. Shown is part of a subset that was picked to be rich in actives.

Experiment: qHTS for Inhibitors of Inflammasome Signaling: IL-1-beta AlphaLISA Primary Screen
Settings: THP-1 LPS/ATP IL-1B secretion, 16 h; at 57.5 µM, active compounds read low
Procedure, shortened: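 Secreted IL-1B measured by AlphaLISA bead assay after 16 h compound exposure of THP-1 cells; compounds (final up to 57.5 uM) added 1 h before LPS (250 ng/mL) and ATP (1.25 mM) stimulation; lower signal means less secretion.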
% is scaled to controls: 0 for no effect and ±100 for the full control effect.

Activity change, inactive:
Brc1ccc2nc(N3CCCC3)sc2c1 32.8%, O=C(N=C1SC2CS(=O)(=O)CC2N1Cc1ccccc1)c1ccccc1 (stereo unspecified) -24.4%, Cc1ccccc1CS(=O)(=O)CC1(O)CCN(C(=O)c2cccc(C(F)(F)F)c2)CC1 9.6%, COc1cc(OC)cc(C(=O)NCCCn2ccnc2)c1 20.1%, COC(=O)c1sc2[nH]c(=S)n(N)c(=O)c2c1C 6.13%, COc1ccc2nc(SCC(=O)Nc3c(C)cc(C)cc3C)[nH]c2c1 15.5%, C[C@H]1CN([C@@H](C)CO)C(=O)CCCn2nncc2CO[C@@H]1CN(C)S(=O)(=O)c1cccc(C#N)c1 22.7%, O=C(c1ccc2ccccc2n1)N1CCN(c2ccccc2Cl)CC1 -2.41%, O=C(CN1C(=O)NC2(CCCCCC2)C1=O)NCc1ccc(F)cc1 -13.3%, CCOC(=O)C1=CC[C@@H](c2ccncc2)N(S(=O)(=O)c2ccc(C)cc2)C1 57.8%, Cc1cccc(C=CC(=O)c2ccc(Cl)cc2)c1 -29.5%, Cc1ccc(Cn2cc(C(=O)NN)c(=O)c3ccc(F)cc32)cc1 -11.4%, Cc1ccnc(NC(=O)c2ccoc2C)c1 -8.69%, Cn1c(NC(=O)c2ccccc2)nc2ccccc21 35.1%, CC1CCCN(CCOCCOc2ccccc2-c2ccccc2)C1 (stereo unspecified) -6.75%, CC(C)(C)NCC(O)COc1cccc2[nH]c(=O)[nH]c12 (stereo unspecified) 4.98%, O=C(c1cnc(Cl)c(Cl)c1)N1CCN(S(=O)(=O)c2ccc(F)cc2)CC1 -12.3%, OCCC1CN(Cc2cccc(OC3CCCC3)c2)CCN1Cc1ccsc1 (stereo unspecified) -20.7%, O=S1(=O)CC(N2CCSCC2)CN1Cc1cn(Cc2cccc(Cl)c2)nn1 (stereo unspecified) -25.6%, O=C(NCc1ccccc1)C1CNCC(C(=O)NCc2ccccc2)C1 (stereo unspecified) -14.4%, CCOC(=O)c1c(C(C#N)C#N)cc(C)nc1C 17.2%, COC(=O)C[C@H]1C=C[C@H](NC(=O)c2ccc(F)cc2)[C@@H](CO)O1 -9.5%, Cc1cccc(C)c1NC(=O)C(c1cccc2ccccc12)n1c(=O)c(-c2ccco2)nc2ccccc21 (stereo unspecified) 7.42%, O=C(Nc1ccccc1)N1CCN(C2c3ccccc3-c3ccccc32)CC1 -15.2%, Cc1cc(O)ccc1NC1=CC(=O)CC(C)(C)C1 -0.895%, CCOCCCn1c(NN)nc2ccccc2c1=O -13.8%, COc1cccc(CN(C)CC(=O)Nc2ccccc2C(=O)Nc2ccccc2)c1 58.1%, COc1ccc(OCC(=O)Nc2ccc(N3CCC(C)CC3)cc2)cc1 2.27%, Cc1ccc(S(=O)(=O)Nc2ccccc2CNc2c(C)n(C)n(-c3ccccc3)c2=O)cc1 -4.94%, C[C@@H]1CN([C@@H](C)CO)C(=O)CCCn2nncc2CO[C@H]1CN(C)Cc1ccc(C(F)(F)F)cc1 14.2%, COc1ccccc1-n1c(SCC(=O)Nc2ccc(Cl)cc2)nc(O)c(Cc2ccccc2)c1=O 0%, CCCNC(=O)C1(C)CCN(C(=O)c2ccccc2OC(F)(F)F)C1 (stereo unspecified) 15.8%, O=S1(=O)CC(N2CCN(Cc3ccccc3F)CC2)CN1Cc1cn(Cc2cccc(C(F)(F)F)c2)nn1 (stereo unspecified) -6.73%, O=C1c2ccccc2-c2ccccc2NC1O (stereo unspecified) 7.09%, COc1ccc(Br)cc1CN(C)C(=O)C1CC(=O)N(C2CCCC2)C1 (stereo unspecified) -16.8%, Cc1c(Cl)cccc1NC(=S)NCC(O)c1ccccc1 (stereo unspecified) -6.92%, CS(=O)(=O)N(CC(=O)N1CCCC1)Cc1ccccc1 4.88%, COC1C(CO)OC(n2cnc3c(=S)nc(N)[nH]c32)C1O (stereo unspecified) 2.88%, COC(=O)[C@H]1C[C@H](OC(=O)NCc2ccccc2)[C@@]2(O)CN(S(=O)(=O)c3ccc(C)cc3)CC2[C@H]1C(=O)OC (stereo partly specified) -4.9%, Cc1ccc(S(=O)(=O)N2CCC(=O)N([C@H](COCc3ccccc3)Cc3ccccc3)CC2)cc1 13.2%, COc1cccc(OCC(=O)NCCS(=O)(=O)N2CCN(c3ccccc3)CC2)c1 21%, COC(=O)c1ccc(CSc2nnc(N)s2)o1 -16.4%, O=C(Nc1ccc(S(=O)(=O)NCC2CCCO2)cc1)c1ccc(F)cc1 (stereo unspecified) 11.6%, CN(CCCNC(=O)CN1C(=O)CC(C)(C)S(=O)(=O)c2ccccc21)C1CCCCC1 0%, O=C(Nc1ccc2c(c1)OCCO2)C1c2ccccc2OCC(=O)N1Cc1ccccn1 (stereo unspecified) 18.3%, Nc1[nH]c(C(=O)c2ccccc2)c(-c2ccncc2)c1C(=O)NCc1cccc2ccccc12 7.69%, Nc1cccc(-c2cc(-c3ccccc3)nc(-c3cccc(N)c3)n2)c1 -9.31%, CC(=O)O[C@]1(C(C)=O)CC[C@H]2[C@@H]3C=C(C)C4=CC(=O)CC[C@]4(C)[C@H]3CC[C@@]21C -10.2%, O=C(CN1C(=O)/C(=C\c2ccccc2F)SC1=S)Nc1nc2ccccc2s1 -3.88%, CC(=O)Nc1cccc(Nc2ccc(C#N)cc2)c1 -18.3%, Cc1cc(/C=C2/SC(=O)N(CC(=O)N3CCCC3)C2=O)ccc1N1CCOCC1 -23.5%, C[C@@H]1CN([C@H](C)CO)S(=O)(=O)c2ccc(C#CC3CCCCC3)cc2O[C@H]1CN(C)C(=O)Cc1ccncc1 -1.14%, CN(C)CCOC(=O)C(c1ccccc1)C1(O)CCCC1 (stereo unspecified) -8.97%, Cc1cccc(NC(=O)NC(=S)NC(=O)c2ccccc2)c1 -7.59%, CC1=C(C(=O)N2CCOCC2)CC(CC(=O)NCCN2CCOCC2)C(=O)N1CCC1=CCCCC1 (stereo unspecified) 11.4%, O=C(COC(=O)/C=C/c1ccc(Br)o1)Nc1cccc(S(=O)(=O)N2CCOCC2)c1 13.8%, CCCCOc1ccc(Cl)cc1CSc1nncn1N -10.2%, O=[N+]([O-])c1ccc(N2CCOCC2)cc1 -12%, Cc1cccn2c(=O)c(/C=C(\C#N)S(=O)(=O)c3ccc(Cl)cc3)c(N3CCC(C(N)=O)CC3)nc12 0%, O=[N+]([O-])c1ccc2c(c1)C(N1CCOCC1)/C(=C/C1(O)CCCCC1)O2 (stereo unspecified) 4.33%, CCc1nc2c(OCC(N)=O)cccn2c1N(C)C(=O)c1ccc(OC)cc1 3.49%, Cc1c(NC(=O)C(=O)N/N=C/c2cccs2)c(=O)n(-c2ccccc2)n1C -21.9%, Cc1ccc(C(CNC(=O)Nc2ccccc2)N2CCN(C)CC2)cc1 (stereo unspecified) -19.3%, O=C(c1cc(COc2ccc(F)cc2F)on1)N1CCOCC1 4.05%, OC[C@@H]1CN(Cc2cccs2)C[C@H](n2cnc3c(Nc4ccccc4)ncnc32)O1 8.21%, CC(C)CCOc1ccc(C(=O)Nc2cc(S(=O)(=O)N3CCOCC3)ccc2N2CCOCC2)cc1 -18.6%, Cc1cccc(N2C(=O)c3ccc(C(=O)Nc4cccc(C(=O)O)c4)cc3C2=O)c1 10.8%, O=C(c1ccc(N2CCOCC2)c([N+](=O)[O-])c1)N1CCN(S(=O)(=O)c2cccs2)CC1 -0.922%, COc1ccc(S(=O)(=O)N2CCN(C(C)C(=O)Nc3ccc(C(C)C)cc3)CC2)cc1 (stereo unspecified) -16.4%, CCOC(=O)Nc1ccc2c(c1)N(C(=O)CCN1CCN(CCO)CC1)c1ccccc1CC2 -7.2%, CCc1cccc(CC)c1N1C(=O)CC(Sc2ccccc2N)C1=O (stereo unspecified) 17.8%, CCOC(=O)c1ccc2[nH]c(C)c(CN3CCN(C)CC3)c(=O)c2c1 13.2%, CC1(C(=O)Nc2ccc3c(c2)OCCO3)CSCC(=O)N1CCOc1ccccc1 (stereo unspecified) -3.47%, COc1ccc(NC(=O)C2Cc3c(-c4ccc5c(c4)OCO5)ccnc3O2)cn1 (stereo unspecified) 22.6%, Cc1sc2ccccc2c1CNC[C@H]1O[C@@H](n2ccc(=O)[nH]c2=O)[C@H](O)[C@@H]1O -9.54%

Activity change, active:
O=C(Nc1nccs1)c1cc(S(=O)(=O)N2CCOCC2)c(Cl)cc1Cl -105%, O=C(Nc1ccc(N2CCN(C(=O)c3ccccc3)CC2)c(Cl)c1)c1cccnc1 -81.2%, CCOC(=O)C(=Cc1ccccc1)C(=O)c1ccccc1 -98.2%, O=C(CSc1nc(Nc2ccccc2)nc(N2CCOCC2)n1)Nc1cc(Cl)ccc1O -58.1%, CC(C)(C)C1C/C(=C/c2ccco2)C(=O)/C(=C/c2ccco2)C1 (stereo unspecified) -67.3%, O=C(/C=C/c1cccc(C(F)(F)F)c1)N1CCN(c2ccccn2)CC1 -95.2%, O=C(NCCCO)c1cc2c([nH]c3ccccc32)c(-c2ccc(F)cc2)n1 -65.7%, COc1cccc(CN(C)CC2CCCN(CCc3ccc(Cl)cc3)C2)c1OC (stereo unspecified) -90.5%, CSc1nc2ccc(NC(=O)c3c(F)cccc3F)cc2s1 -101%, NC1=CC(=O)C(=O)c2cccnc21 -59.7%, Cc1ccc(NC(=O)N2CCC(c3nc4c(nnn4Cc4c(F)cccc4Cl)c(=O)[nH]3)CC2)cc1 -69%, O=C1CC(c2ccccc2)=NN1c1ccc([N+](=O)[O-])cc1 -62.7%, CC(=O)Nc1ccc(-c2csc(NC(=O)Nc3ccccc3)n2)cc1 -57.5%, Cc1ccc(-c2noc(CSc3nnnn3-c3ccccc3)n2)cc1 -64.8%, COCCNc1cc(-c2ccccc2)nc2cc(-c3cccc(F)c3)nn12 -67.2%, CCOC(=O)c1ccc(NC(=O)c2nc[nH]c2C(=O)N[C@@H](CCCCNC(=O)OC(C)(C)C)C(=O)OC(C)(C)C)cc1 -62.8%, COc1cccc2sc(N(CCCN(C)C)C(=O)CCS(=O)(=O)c3ccccc3)nc12 -103%, O=S(=O)(NCC1CCCO1)c1cnc(Cl)c(Cl)c1 (stereo unspecified) -65.5%, CC(=O)c1c(C)[nH]c(C(=O)COC(=O)CCOc2ccc(C)cc2)c1C -89.1%, O=C(CC1SC(=Nc2ccccc2)N(Cc2ccccn2)C1=O)Nc1cccc(Cl)c1 (stereo unspecified) -60.7%, O=C(CCCN1C(=O)/C(=C\c2ccccc2)SC1=S)Nc1ccccc1O -71.6%
